In PubChem BioAssay (Tox21):
Records with an inconclusive call do not appear. A call without a number means that no potency is given here. A number with no mark means an inactive call. Activity calls are given as the source filed them. Calls follow the shape of the dose curve; as a rule, active = well fitted activation curve with a large enough effect in the repeat runs; inconclusive = weak or mixed curves; inactive = no such curve, though single readings can be large or run the other way.

assay: qHTS assay for small molecules that induce genotoxicity in human embryonic kidney cells expressing luciferase-tagged ATAD5 (AID 651632); details: HEK293T ATAD5-luciferase induction, 16 h; series mostly up to 83.3 µM; activation: at the top concentration; also: nearly all actives have a fitted effect of over 15% in size
From the text: U.S. Tox21 Program National Center for Advancing Translational Sciences [NCATS] NIH Chemical Genomics Center [NCGC] U.S. Environmental Protection Agency [EPA] National Institutes of Environmental Health Sciences [NIEHS] National Toxicology Program [NTP] U.S. Food and Drug Administration [FDA] Tox21 Assay Overview: As cancer cells divide rapidly and during every cell division they need to duplicate their genome by DNA replication. The failure to do so results in the cancer cell death. Based on this concept, many chemotherapeutic agents were developed but have limitations such as low efficacy and severe side effects etc. A new cell based assay was developed to find the compounds that effectively block DNA replication either by directly damaging DNA or by inhibiting other cellular mechanisms. Enhanced Level of Genome Instability Gene 1 (ELG1; human ATAD5) protein levels increase in response to various types of DNA damage. Using a luciferase reporter-gene tagged with ATAD5, a cell-based assay [developed by Kyungjae Myung, NHGRI, NIH] was used to measure the induction of ATAD5 in human embryonic kidney cells (HEK293T). So, increase in luciferase activity can be used to identify the compounds that cause genetic stress.
Tox21 Assay Protocol Summary: For genotoxicity screening, 2,000 cells in 5 uL/well were dispensed into white, solid-bottom 1536-well plates using a Multidrop Combi (Thermo Scientific) dispenser. Following transfer of 23 nL compound or DMSO vehicle by a pin tool, the plates were incubated 16 hr at 37C and 5% CO2. 5 ul Amplite (AAT Bioquest, Inc.) was then added to each plate and following 30 min incubation at room temperature, luciferase activity was quantified on a ViewLux CCD-based plate reader.
Potency is read from the fitted curve at half-maximal effect.

| Structure (SMILES) | Potency | activation [%] |
| --- | --- | --- |
| CC1=C(/C=C/C(C)=C/C=C/C(C)=C/CO)C(C)(C)CCC1 | inactive | – |
| CCCCCC/C=C/CCCCCCCC(=O)O | inactive | – |
| O=C(Cl)c1c(Cl)c(Cl)c(C(=O)Cl)c(Cl)c1Cl | inactive | – |
| O=c1c(-c2ccc(O)cc2)coc2cc(O)ccc12 | 30.3 µM (active) | – |
| CCCCC(CC)C(=O)OCCOCCOCCOC(=O)C(CC)CCCC (stereo not given) | inactive | – |
| CS(=O)(=O)c1ccc([C@@H](O)[C@@H](CO)NC(=O)C(Cl)Cl)cc1 | inactive | – |
| Clc1cc(Cl)c(Cl)cc1Cl | inactive | – |
| Cc1ccc(N)c(S(=O)(=O)O)c1 | inactive | – |
| CC(=O)CCc1ccccc1 | inactive | – |
| O=S(=O)(O)c1cc(S(=O)(=O)O)c2c(N=Nc3ccccc3)c(O)ccc2c1 | inactive | – |
| COC(=O)c1ccc(C(=O)OC)cc1 | inactive | – |
| O=C(O)c1cc(-c2ccccc2)nc2ccccc12 | inactive | – |
| CC(C)(C)C1CCC(O)CC1 (stereo not given) | inactive | – |
| C=C(C)C(=O)OCC(CC)(COC(=O)C(=C)C)COC(=O)C(=C)C | inactive | – |
| CN(C)c1ccc(C(=N)c2ccc(N(C)C)cc2)cc1 | inactive | – |
| O=S(=O)(Oc1ccc(Cl)cc1Cl)c1ccccc1 | inactive | – |
| C=C1CC[C@H](O)CC1=C/C=C1\CCC[C@]2(C)[C@@H]([C@H](C)/C=C/[C@H](C)C(C)C)CC[C@@H]12 | inactive | – |
| CCCCC(CC)COC(C)=O (stereo not given) | inactive | – |
| CCCCC/C=C\C/C=C\CCCCCCCC(=O)OC | inactive | – |
| CCC(C)C=O (stereo not given) | inactive | – |

| Structure (SMILES) | Potency | activation [%] |
| --- | --- | --- |
| Cc1cc(O)cc(C)c1Cl | inactive | – |
| Cc1ccc(C)c(C)c1 | inactive | – |
| C=C(C#N)C(=O)OCC | – | -1.09 |
| Nc1c(S(=O)(=O)O)cc(Br)c2c1C(=O)c1ccccc1C2=O | inactive | – |
| Oc1ccc2ccccc2c1N=Nc1ccccc1 | inactive | – |
| COCC(C)O (stereo not given) | inactive | – |
| Cc1cc(Cc2ccc(N)c(C)c2)ccc1N | inactive | – |
| C[C@@H](O)[C@H]1C(=O)N2C(C(=O)O)=C(S[C@@H]3CN[C@H](C(=O)N(C)C)C3)[C@H](C)[C@H]12 | – | 1.47 |
| Cc1cc(=O)[nH]c(C(C)C)n1 | inactive | – |
| CCc1ccccc1O | inactive | – |
| OCCOCCOCCOCCO | inactive | – |
| Oc1ccc(OCc2ccccc2)cc1 | 12.7 µM (active) | – |
| Cc1cc(O)c2c(c1)C(=O)c1cc(O)cc(O)c1C2=O | inactive | – |
| c1ccc2ccccc2c1 | inactive | – |
| CC(C)Cc1ccccc1 | – | -1.26 |
| CC[Si](OC(C)=O)(OC(C)=O)OC(C)=O | inactive | – |
| CCCCC(CC)COC(=O)/C=C\C(=O)OCC(CC)CCCC (stereo not given) | inactive | – |
| Nc1cc(-c2ccncc2)c[nH]c1=O | inactive | – |
| CCC(=O)O | inactive | – |
| CC1(C)CC(N=C=O)CC(C)(CN=C=O)C1 (stereo not given) | inactive | – |
